Shown are actives, neighbours in structure and some others; about 8.9% of the full set was active somewhere.
MCF10A rerep: DNA re-replication induction in MCF 10a cells; MCF 10A DNA re-replication, Hoechst nuclear intensity, 48 h; Potency, µM (highest dose often 46.1 µM), inactives show at the top dose activity, positive = re-replication, most hits filed as activators; 350,000 compounds, 2.9% hits; AID 624296; further: potency means the concentration at half of the fitted maximal effect; % of control where 0% means no effect; nearly all actives have a fitted effect of over 50% in size
KB-3-1 cytotox: kills parental KB-3-1 adenocarcinoma cells; 400,000 compounds, 1.4% hits; KB-3-1 viability, CellTiter-Glo ATP luminescence, 72 h; Potency, µM (titrated, usually from 46.1 µM), usual class: cytotoxic; further: potency means the concentration at half of the fitted maximal effect; on the % scale 0 is the no-effect control and ±100 the full control effect; nearly all actives have a fitted effect of over 60% in size
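Viability of parental KB-3-1 cells, measured by CellTiter-Glo luminescence, followed a 72 h incubation at 37 °C with pinned compounds in phenol-red-free DMEM containing 10% FBS.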
D3 ag: D3 dopamine receptor (human) agonism | max activation, % | 410,000 compounds, 0.58% hits | D3R DiscoveRx beta-arrestin cells, luminescence, 90 min | P35462; in the data active means max activation above about 30%; further: 0% is about no effect
Target sequence (P35462 whole entry, looked up): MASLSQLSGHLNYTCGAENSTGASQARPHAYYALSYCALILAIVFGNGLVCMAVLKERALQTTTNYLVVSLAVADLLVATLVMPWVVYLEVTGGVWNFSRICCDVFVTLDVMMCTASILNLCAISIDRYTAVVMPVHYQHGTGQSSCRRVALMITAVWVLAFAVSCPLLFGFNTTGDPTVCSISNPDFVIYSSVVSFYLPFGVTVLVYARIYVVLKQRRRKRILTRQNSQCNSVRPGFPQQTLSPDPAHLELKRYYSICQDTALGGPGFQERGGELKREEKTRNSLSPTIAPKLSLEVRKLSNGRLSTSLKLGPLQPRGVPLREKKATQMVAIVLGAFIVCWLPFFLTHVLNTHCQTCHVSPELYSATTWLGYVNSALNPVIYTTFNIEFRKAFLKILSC
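Cells at 1500/well, incubated overnight, then treated with pinned compounds (dopamine as control) for 90 min at 37 degrees C. DiscoveRx reagent added for 30 - 60 minutes at room temperature; luminescence read.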
KB-V1 cytotox: KB-V1 MDR subline cytotoxicity | KB-V1 MDR cells viability, CellTiter-Glo, 72 h | Potency, µM (highest dose often 46.1 µM), most hits filed as cytotoxic | 400,000 compounds, 3.4% hits; further: potency means the concentration at half of the fitted maximal effect; on the % scale 0 is the no-effect control and ±100 the full control effect; nearly all actives have a fitted effect of over 60% in size
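Compound-treated KB-V1 multidrug-resistant cells, 72 h, 37 degrees C; viability by CellTiter-Glo. Fitted qHTS curves give the values.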
D3 antag: antagonists of human D3 dopamine receptor | AID 652054 | P35462 | D3R cells, DiscoveRx beta-arrestin luminescence, antagonist mode; active compounds read low | max response, negative = inhibition, % | 360,000 compounds, 2.5% hits; in the data active means max response below about -50%; inconclusive means no clear call, values can overlap the other calls; further: on the % scale 0 is the no-effect control and ±100 the full control effect
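Cells plated overnight at 1500 cells/well, then exposed to library compounds with dopamine controls for 90 minutes at 37 degrees C. DiscoveRx reagent added for 30–60 minutes at room temperature; luminescence read, quantitative HTS format.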
SW480 rereplic: induces DNA re-replication in SW480 colon adenocarcinoma cells | SW480 DNA re-replication, Hoechst DNA content imaging, 48 h | Potency, µM (top dose mostly 46.1 µM), for the others: at the top dose re-replication activation, actives largely listed as activators | 340,000 compounds, 1.8% hits | AID 624297; further: potency means the concentration at half of the fitted maximal effect; % of control where 0% means no effect; nearly all actives have a fitted effect of over 55% in size
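250 cells/well; 23 nL cpd via pin tool; 48 hr, 37 C, 5% CO2; Hoechst 40 min; imager read of total nuclear intensity, ex 405/em 500-530 nm.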
* hit, by the source's call; i = inactive; ? = inconclusive; . = no result given; [ ] = another dose, or the depositor's remark. Unless noted, the call rests on the fitted dose curve; in most records, active means well fitted curve in the direction sought with a large enough effect; inconclusive means small, poorly fitted or top-dose-only effect, or another doubt; inactive means no such curve, though single readings can be large; an effect the other way counts as inactive or inconclusive.

SMILES	MCF10A rerep	KB-3-1 cytotox	D3 ag	KB-V1 cytotox	D3 antag	SW480 rereplic
COc1cc2c(=O)n(Cc3ccccc3Cl)c(=O)n(CC(=O)Nc3ccccc3)c2cc1OC	.	i	-4.1	i	.	.
O=C(CN1C(=O)C2(SCC(=O)N2c2cccc(Cl)c2)c2ccccc21)NCCc1ccccc1 (configuration not stated)	.	14.6µM*	-4.4	i	.	.
Oc1cccc(Nc2nc(N3CCOCC3)nc(N3CCOCC3)n2)c1	23.1µM*	?	1.2	i	-16.9	?
CC(=O)N1CCCc2cc(S(=O)(=O)N3CCC(N(C)C(C)C)CC3)ccc21	.	i	0.0	i	.	.
CSc1ccc(C2NC(=O)c3ccccc3N2)cc1 (configuration not stated)	16.4µM*	?	0.3	?	7.4	9.2µM*
O=C(CN1/C(=C(/O)c2ccccc2)C(=O)c2ccccc2S1(=O)=O)c1ccccc1	6.0%	?	-1.5	1.46µM*	-88.2*	-4.9%
CCC(C(=O)Nc1ccccc1)n1nc(-c2cc(C)ccc2C)ccc1=O (configuration not stated)	.	i	3.5	i	.	.
C=C(C)CNC(=S)N/N=C(\C)c1ccc(-n2ccnc2)cc1	?	i	0.7	14.6µM*	5.2	-4.8%
CN(C)CCN1CCN(C2CN(Cc3cn(Cc4cccc(C(F)(F)F)c4)nn3)S(=O)(=O)C2)CC1 (configuration not stated)	.	i	-11.4	i	-72.1*	.
CN(CCCNC(=O)c1cc2c(=O)n(C)c3ccccc3c2s1)Cc1ccccc1	.	i	-28.6	i	.	.
CCCn1c(NCc2ccccn2)nc2ccccc21	4.4%	i	-5.8	i	?	1.7%
COc1ccc(Cl)cc1NC(=O)NCC1CCN(Cc2cc(C)ccc2C)CC1	19.9%	?	-1.2	23.1µM*	-84.9*	19.0%
CCOCCCn1c(=NC(C)=O)c(C#N)cc2c(=O)n3ccccc3nc21	2.59µM*	i	-5.7	i	-12.1	7.31µM*
CCNC(=O)c1c(C)[nH]c(C(=O)OCC)c1C	-18.1%	i	10.1	?	-20.1	?
Cc1cc(NC(=O)c2cc(-c3cccs3)nc3ccccc23)no1	?	20.6µM*	7.5	?	35.2	134.1%
O=C(Cc1ccccc1)Nc1ccc(N2CCN(Cc3ccccc3F)CC2)cc1	19.1%	i	-2.7	i	-51.5*	-0.4%
O=C(NCC(c1ccco1)N1CCCC1)c1sc2ccccc2c1Cl (configuration not stated)	?	i	-19.9	i	-15.0	-4.8%
COc1ccc(C2CC(C)(c3ccc(OC)cc3)Nc3ccccc3N2)cc1 (configuration not stated)	?	20.6µM*	0.8	?	14.6	?
CC(=O)Nc1ccc(S(=O)(=O)NC2CC(=O)N(c3ccc(C)cc3)C2)cc1 (configuration not stated)	-14.6%	i	10.9	i	3.7	6.51µM*
Cc1cccc(NC(=O)CSc2nc(-c3ccccc3)c(C#N)c(=O)[nH]2)c1C	2.6%	i	-5.1	i	-63.1*	-2.1%[9.22 µM]
Cc1cccc(CC2CC(=O)N(c3nc4ccccc4s3)C2=O)c1 (configuration not stated)	11.3%	i	-6.0	?	-1.3	-1.0%
Cc1nc(-c2cccc(S(=O)(=O)N3CCC(C(=O)NCc4ccccc4)CC3)c2)no1	.	i	-16.7	i	.	.
COc1ccc(Nc2nc3ccccc3nc2NS(=O)(=O)c2cccs2)cc1	?	i	5.5	i	?	-8.7%
Cc1ccc(C(C)C)c(OCCNCCc2ccccc2)c1	13µM*	i	-22.7	i	?	?
COc1ccc(-n2c(-c3ccc(F)cc3)cn3c4c(=O)n(C)c(=O)n(C)c4nc23)cc1	.	i	2.4	i	.	.
SMILES	MCF10A rerep	KB-3-1 cytotox	D3 ag	KB-V1 cytotox	D3 antag	SW480 rereplic
CCCCCCCCCCCCN1[C@@H](CC(=O)OC)c2cc(F)cc(F)c2S1(=O)=O	?	i	30.6*	i	8.0	-0.2%
O=C1C(Cc2ccc(F)cc2)SC(=Nc2ccccc2)N1c1ccccc1 (configuration not stated)	23.2%	i	-3.4	?	7.6	.
CCN(CC)C(=O)c1cccc(-c2csc(C(O)c3ccc(OC)cc3)n2)c1 (configuration not stated)	.	?	0.9	18.4µM*	33.7	.
CCOC(=O)c1[nH]c(C)c(C(=O)NCc2cccc(OC)c2)c1C	.	i	5.2	i	.	.
CN(CCOc1ccccc1)CC(O)COc1ccccc1 (configuration not stated)	-4.5%	i	-10.9	i	-74.1*	3.8%
CCN(CC)c1ccc2c(C)c(CO)c(=O)oc2c1	?	i	7.9	i	-17.1	13µM*
CCc1cc(C(=O)NNC(=S)Nc2cccc(C)c2)cs1	?	i	-7.5	i	-101.3*	-9.3%
COc1ccc(-n2c(=O)c3c(c4cc(OC)ccc4n3C)n(Cc3cccc(OC)c3)c2=O)cc1	.	i	-21.3	i	.	.
O=C(Cn1cc(S(=O)(=O)N2CCN(c3ccccc3F)CC2)c2ccccc2c1=O)Nc1ccc(F)cc1Cl	.	i	9.1	i	.	.
Cc1ccc(C(=O)COC(=O)CN2C(=O)C3C4C=CC(C4)C3C2=O)cc1[N+](=O)[O-] (configuration not stated)	-7.9%	i	8.8	i	-3.5	-5.0%
O=C(O)c1ccccc1-c1ccccc1C(=O)NNc1ccccc1	2.6%	i	-5.4	i	-17.6	18.4µM*
CCn1nc(C)c(NC(=O)/C=C/c2cnn(C)c2C)c1C	-1.2%	?	-1.2	i	-15.6	-5.6%
O=C1[C@H]2[C@@H](c3ccc(C(F)(F)F)cc3)N[C@]3(CCCN(Cc4ccc(C(F)(F)F)cc4)C3=O)[C@H]2C(=O)N1Cc1ccccc1	.	?	3.6	i	29.3	.
COc1cccc(NC(=O)CSc2nc3c(oc4ccccc43)c(=O)n2Cc2ccco2)c1	.	i	-1.9	i	.	.
Cc1nn(Cc2cccc(C(=O)NC(C)c3ccc(C(C)(C)C)cc3)c2)c(C)c1[N+](=O)[O-] (configuration not stated)	?	?	1.5	6.51µM*	21.6	9.9%
O=C1c2ccccc2C(=O)N1CCc1c(-c2ccccc2)[nH]c2ccccc12	?	i	32.9*	i	138.7	1.1%
CCCS(=O)(=O)N1CCCC(C(=O)NCCCN2CCN(c3cccc(Cl)c3)CC2)C1 (configuration not stated)	0.1%	i	0.3	i	-25.2	2.2%
CCCOc1ccc(C2C(=O)N(C3CCC(C)CC3)CC(=O)N2CCc2ccccc2)cc1OC (configuration not stated)	.	.	-2.1	.	.	.
O=C(Nc1ccc(S(=O)(=O)NCCc2ccccc2)cc1)c1ccc(Br)o1	14.0%	i	-1.9	10.3µM*	-5.9	2.9%
CCNC(=O)CC1C(=O)N(c2ccc(C)cc2)C(=O)N1Cc1ccc(C)cc1 (configuration not stated)	.	i	-11.6	i	.	.
COc1cccc(NC(=O)c2ccc3[nH]c(C)cc(=O)c3c2)c1	.	i	-14.2	?	.	.
CCS(=O)(=O)N1CCC(C(=O)NCCCN2CCN(c3ccccc3F)CC2)CC1	?	i	39.6*	i	-52.2*	-13.0%
CC1(C)Cc2c(sc3nc(SCC(=O)NCc4ccco4)n(-c4ccccc4)c(=O)c23)CS1	7.08µM*	i	-2.3	i	0.9	-1.1%[9.22 µM]

From PubChem
